# In PubChem BioAssay (NCATS):
# Several values for one entry are separate records, joined by “and”; a condition that tells them apart may be missing. Equal entries are not always repeated. Records with an inconclusive call do not appear. A call without a number means that no potency is given here. Activity calls are given as the source filed them. Calls follow the shape of the dose curve; as a rule, active = well fitted curve in the direction sought with a large enough effect; inconclusive = small, poorly fitted or top-dose-only effect, or another doubt; inactive = no such curve, though single readings can be large; an effect the other way counts as inactive or inconclusive.
# Key:
# [1] = system: Zika virus NS2B-NS3 protease (linked construct); assay: Confirmatory screen NINDS AMC qHTS for Zika virus inhibitors (AID 1347152); also: potency is read from the fitted curve at half-maximal effect; nearly all actives have a fitted effect of over 70% in size
# Outline: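 Linked NS2B-NS3 protease, 1 nM, in 10 mM Tris-HCl pH 8.0, 0.01% Tween 20; compounds preincubated 15 min at room temperature. Nle-KRR-AMC 10 microM (Km 18.3 µM); 15-min fluorescence change (340/450 nm) fitted to 4-parameter Hill.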
# [2] = Confirmatory screen GU Rhodamine qHTS for Zika virus inhibitors qHTS (AID 1347157); also: nearly all actives have a fitted effect of over 70% in size
# Outline: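 Buffer 10 mM Tris-HCl pH 8.0, 0.01% Tween 20. Unlinked protease 25 nM; compound preincubation 15 min, RT, protected from light. Substrate Rhod110, 1.5 microM; ~15% conversion in 15 min.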
# [3] = ZIKV-mCherry secondary qHTS for Zika virus inhibitors (AID 1347158); also: top concentration of the series differs between compounds
# Outline: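 After overnight seeding at 37 °C, Vero cells receive compound and then ZIKV-mCherry (MOI 1). Following 48-72 h infection, cells are fixed, counterstained with Hoechst, and imaged; percent infected cells is derived from an mCherry intensity cut-off of 450 RFU.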
# [4] = system: Zika virus NS2B-NS3 protease (linked); assay: 384 well plate NINDS AMC confirmatory qHTS for Zika virus inhibitors (AID 1347163); conditions: Recombinant NS2B-NS3 protease, Ac-VKTGKR-AMC fluorescence; also: potency is read from the fitted curve at half-maximal effect; nearly all actives have a fitted effect of over 50% in size
# Outline: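 Linked protease 5/30/60 nM final; cpds up to 1 mM final, ~15 min preinc. Substrate Ac-VKTGKR-AMC 30 microM final. RT, dark, 25 min; FI ex 355/em 460; normalized to no-enzyme/no-inhibitor ctrls.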
# [5] = system: Zika virus NS2B-NS3 protease (linked construct); assay: 384 well plate NINDS Rhodamine confirmatory qHTS for Zika virus inhibitors (AID 1347164); conditions: rhodamine-110 peptide substrate fluorescence;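 also: fluorescence from protease cleavage of Ac-LKRR-rhodamine 110 substrate; potency is read from the fitted curve at half-maximal effect; nearly all actives have a fitted effect of over 65% in size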
# Outline: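 Linked NS2B-NS3 protease (final 5, 30 or 60 nM) preincubated ~15 minutes with compounds, then 10 microM Ac-LKRR-Rhodamine 110 added. Fluorescence (485/538 nm) read after 25 minutes at room temperature, normalized to no-enzyme and no-inhibitor controls.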
# [6] = system: Zika virus NS2B-NS3 protease; assay: Primary screen GU AMC qHTS for Zika virus inhibitors (AID 1347154); also: nearly all actives have a fitted effect of over 70% in size; also: potency is read from the fitted curve at half-maximal effect
# Outline: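 Unlinked Zika NS2B hydrophilic domain–NS3 protease complex at 25 nM in 10 mM Tris-HCl pH 8.0, 0.01% Tween 20, with an AMC peptide substrate. Fluorescence change (340/450 nm) over 15 min at room temperature, normalized to controls, fitted to 4-parameter Hill.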
# [7] = molecular target: N-terminal Xaa-Pro-Lys N-methyltransferase 1 (Homo sapiens) (UniProt Q9BV86); assay: qHTS Assay for Inhibitors of N-terminal methyltransferase 1 (NTMT1): LOPAC validation of the NTMT1 SAHH-coupled ThioGlo3 Assay (AID 1347143);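 also: SAH from peptide methylation measured as thiol fluorescence via SAHH coupling and ThioGlo3; nearly all actives have a fitted effect of over 70% in size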; also: potency is read from the fitted curve at half-maximal effect
# N-terminal Xaa-Pro-Lys N-methyltransferase 1 (Homo sapiens), sequence (Q9BV86 whole entry, looked up): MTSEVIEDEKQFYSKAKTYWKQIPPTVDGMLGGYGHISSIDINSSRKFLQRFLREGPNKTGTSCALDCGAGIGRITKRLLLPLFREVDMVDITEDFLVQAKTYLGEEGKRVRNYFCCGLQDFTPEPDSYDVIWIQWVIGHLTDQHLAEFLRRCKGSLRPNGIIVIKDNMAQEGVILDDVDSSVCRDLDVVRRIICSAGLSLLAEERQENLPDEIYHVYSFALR
# Outline: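 Recombinant human NTMT1 (125nM) was pre-incubated 1 min at room temperature with compounds over a concentration range, then a mix of 100uM SAM, 10uM SAHH and 15uM ThioGlo3 (concentrations in added reagent) was added. ThioGlo3 fluorescence (ex 340/em 450nm) after 30 min was normalized to the initial reading.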
# [8] = system: Zika virus NS2B-NS3 protease (unlinked); assay: Optimization of GU AMC qHTS for Zika virus inhibitors: Unlinked NS2B-NS3 protease assay (AID 1347151); also: nearly all actives have a fitted effect of over 80% in size
# Outline: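 Noncovalent NS2B hydrophilic domain–NS3 protease complex (25 nM final) in 10 mM Tris-HCl pH 8.0, 0.01% Tween 20; AMC substrate, room temperature 15 min (~20% conversion); fluorescence change normalized, 4-parameter Hill fit.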
# [9] = molecular target: Lysine-specific demethylase 5B (Homo sapiens) (UniProt Q9UGL1); assay: Optimization screen for KDM5B Histone Demethylases FDH coupled qHTS against the LOPAC library (AID 1347166); conditions: KDM5B demethylation, FDH-coupled NADH fluorescence (FDH is formaldehyde dehydrogenase); at 57.5 µM (top of the series)
# Lysine-specific demethylase 5B (Homo sapiens), sequence (Q9UGL1 whole entry, looked up): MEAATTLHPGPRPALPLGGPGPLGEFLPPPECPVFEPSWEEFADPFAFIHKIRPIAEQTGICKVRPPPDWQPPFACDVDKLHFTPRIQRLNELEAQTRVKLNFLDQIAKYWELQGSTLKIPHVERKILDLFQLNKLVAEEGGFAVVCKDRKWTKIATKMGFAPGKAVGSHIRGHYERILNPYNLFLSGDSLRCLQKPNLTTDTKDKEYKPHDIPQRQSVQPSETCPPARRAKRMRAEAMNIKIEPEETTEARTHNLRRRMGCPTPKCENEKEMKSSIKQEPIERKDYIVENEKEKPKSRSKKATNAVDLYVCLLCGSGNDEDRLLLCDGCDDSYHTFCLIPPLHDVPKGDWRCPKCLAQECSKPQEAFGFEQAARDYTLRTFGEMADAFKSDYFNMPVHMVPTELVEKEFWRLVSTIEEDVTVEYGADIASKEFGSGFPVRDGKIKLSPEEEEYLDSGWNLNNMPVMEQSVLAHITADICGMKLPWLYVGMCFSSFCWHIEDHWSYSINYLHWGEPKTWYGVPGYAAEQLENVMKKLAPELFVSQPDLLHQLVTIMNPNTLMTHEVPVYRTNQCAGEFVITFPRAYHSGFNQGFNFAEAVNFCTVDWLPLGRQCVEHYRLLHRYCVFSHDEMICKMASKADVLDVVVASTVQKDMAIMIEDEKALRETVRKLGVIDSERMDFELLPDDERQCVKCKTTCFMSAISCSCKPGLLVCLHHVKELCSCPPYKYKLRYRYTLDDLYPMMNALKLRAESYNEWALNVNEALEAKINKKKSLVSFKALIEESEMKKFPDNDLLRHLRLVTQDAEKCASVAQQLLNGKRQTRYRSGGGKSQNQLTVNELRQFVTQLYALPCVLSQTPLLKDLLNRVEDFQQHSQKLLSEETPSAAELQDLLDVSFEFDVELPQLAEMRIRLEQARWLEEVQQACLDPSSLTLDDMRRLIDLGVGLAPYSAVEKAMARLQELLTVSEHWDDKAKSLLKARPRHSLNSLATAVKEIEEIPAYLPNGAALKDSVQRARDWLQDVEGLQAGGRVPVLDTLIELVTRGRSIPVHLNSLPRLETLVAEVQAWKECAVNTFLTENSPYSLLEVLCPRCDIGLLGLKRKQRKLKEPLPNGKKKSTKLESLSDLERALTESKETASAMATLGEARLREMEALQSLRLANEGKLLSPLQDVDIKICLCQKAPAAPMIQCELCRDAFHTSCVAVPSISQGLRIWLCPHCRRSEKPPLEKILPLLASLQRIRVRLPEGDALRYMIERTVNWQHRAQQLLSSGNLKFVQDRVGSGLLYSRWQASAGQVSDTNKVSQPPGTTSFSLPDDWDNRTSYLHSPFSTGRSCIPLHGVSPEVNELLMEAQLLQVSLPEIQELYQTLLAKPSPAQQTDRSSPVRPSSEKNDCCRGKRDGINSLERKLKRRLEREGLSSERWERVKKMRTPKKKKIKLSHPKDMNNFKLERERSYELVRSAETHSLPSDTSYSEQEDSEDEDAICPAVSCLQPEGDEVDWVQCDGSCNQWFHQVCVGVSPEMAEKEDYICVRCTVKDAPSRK
# Outline: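 KDM5BDeltaAP (200nM final) preincubated 10 min with compound, then 12.5uM H3K4Me3, 25uM a-ketoglutarate, ascorbate, Fe(II), NAD+ and FDH added; 50mM HEPES pH 7.5, 0.01% Tween-20. NADH fluorescence (340/450 nm) change over 30 min, room temperature.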
# [10] = qHTS to identify inhibitors of the type 1 interferon - major histocompatibility complex class I in skeletal muscle: primary screen against the NCATS LOPAC collection (AID 1347405);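 also: lytic HiBiT luminescence reporting HLA-B protein level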
# Outline: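 Cells: C25cl48 human myoblasts, HiBiT-tagged HLA-B*08:01, stimulated with IFN-beta 4.0 ng/ml. Compounds are titrated 1:4.3 over 7 points from 46 uM final and incubated 24 hrs; endogenous MHC class I is quantified by HiBiT lytic luminescence.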
# [11] = molecular target: Furin (Homo sapiens) (UniProt P09958); assay: Furin counterscreen qHTS for Zika virus inhibitors (AID 1347149)
# Furin (Homo sapiens), sequence (P09958 whole entry, looked up): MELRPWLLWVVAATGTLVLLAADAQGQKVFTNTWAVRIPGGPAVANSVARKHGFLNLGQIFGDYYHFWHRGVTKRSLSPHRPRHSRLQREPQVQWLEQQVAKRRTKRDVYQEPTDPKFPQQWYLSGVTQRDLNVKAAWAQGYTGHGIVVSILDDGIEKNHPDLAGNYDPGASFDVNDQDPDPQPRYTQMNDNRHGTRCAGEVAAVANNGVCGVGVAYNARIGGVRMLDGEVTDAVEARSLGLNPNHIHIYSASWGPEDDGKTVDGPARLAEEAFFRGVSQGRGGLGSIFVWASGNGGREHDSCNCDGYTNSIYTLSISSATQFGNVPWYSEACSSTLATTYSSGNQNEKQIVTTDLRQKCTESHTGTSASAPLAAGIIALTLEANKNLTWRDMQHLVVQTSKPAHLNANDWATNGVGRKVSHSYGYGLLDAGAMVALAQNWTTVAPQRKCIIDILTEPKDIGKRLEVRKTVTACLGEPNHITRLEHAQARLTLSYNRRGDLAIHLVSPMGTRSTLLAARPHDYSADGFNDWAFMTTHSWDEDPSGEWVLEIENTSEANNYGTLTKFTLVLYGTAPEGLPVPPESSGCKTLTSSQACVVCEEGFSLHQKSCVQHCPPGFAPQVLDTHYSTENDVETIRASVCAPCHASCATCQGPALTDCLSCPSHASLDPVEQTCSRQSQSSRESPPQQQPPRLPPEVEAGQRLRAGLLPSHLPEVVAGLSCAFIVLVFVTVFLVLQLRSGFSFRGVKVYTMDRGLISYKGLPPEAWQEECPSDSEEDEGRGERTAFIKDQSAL
# Outline: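 Fluorogenic cleavage of BOC-RVRR-AMC (2 microM final, Km ~15 µM) was monitored (ex 340, em 450 nm) at 37C after 15 min RT preincubation of 5 nM furin with compounds in HEPES pH 7.0 buffer with CaCl2 and Triton X-100. Percent inhibition was fitted to a 4-parameter Hill curve.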
# [12] = Vero cells viability qHTS for Zika virus inhibitors (AID 1347167)
# Outline: (§1)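 Cells seeded at 2.5 x 10^5 cells/mL in DMEM with 4% FBS and attached overnight at 37 degrees C, then exposed to compound for 24 to 48 hours. Viability read as ATP content by CellTiter Glo luminescence.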
# [13] = HepG2 cells viability qHTS for Zika virus inhibitors (AID 1347168)
# Outline: as §1
# [14] = Tertiary RLuc qRT-PCR qHTS assay for Zika virus inhibitors (AID 1347169); also: top concentration of the series differs between compounds; nearly all actives have a fitted effect of over 55% in size
# Outline: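 Vero cells (1,000/well) infected with recombinant ZIKV-RLuc (Cambodian) at MOI 1-2 after compound addition, 48-72 hrs at 37 degrees C. Live-cell Renilla luciferase substrate added; luminescence read after 1-1.5 hrs.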
# [15] = qHTS of pediatric cancer cell lines to identify multiple opportunities for drug repurposing: Confirmatory screen for SK-N-SH cells (AID 1347129);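 also: cells exposed to compound for 48 h before viability read; nearly all actives have a fitted effect of over 60% in size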
# Outline: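 Viability after 48 h compound treatment at 37C, 500-1,000 cells/well, read as ATP luminescence with CellTiter-Glo. Primary screens used 11-point (MIPE, 0.78 nM-46 µM) or 8-point (NPC, 0.59 nM-46 µM) final concentrations; follow-up screens used 11-point dilutions.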
# [16] = qHTS to identify inhibitors of the type 1 interferon - major histocompatibility complex class I in skeletal muscle: primary screen against the NCATS Pharmaceutical Collection (AID 1347407);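 also: luminescence of HiBiT knocked into endogenous HLA-B as interferon-induced MHC class I level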
# Outline: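 Immortalized human myoblasts (C25cl48) with HiBiT knocked into endogenous HLA-B*08:01 were stimulated with 4.0 ng/ml IFN-beta and treated with compounds ([…] top 46 uM) for 24 hrs at 37 C. HiBiT lytic luminescence read.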
# [17] = Confirmatory screen NINDS Rhodamine qHTS for Zika virus inhibitors (AID 1347161);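 also: purified Zika NS2B-NS3 protease with linked NS2B cofactor domain and Rhodamine110 peptide substrate; nearly all actives have a fitted effect of over 60% in size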
# Outline: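 Each compound, titrated, sat 15 min with 25 nM linked protease before 1.5 microM Rhodamine110 substrate went in. Fluorescence gain over the next 15 min, in pH 8.0 Tris with Tween 20, gave Hill-fitted curves.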
smiles,measurement,setting,value
Nc1nc(N)c2nc(CNc3ccc(C(=O)NC(CCC(=O)O)C(=O)O)cc3)cnc2n1 (stereo not given),Potency,[1],27.1 µM (active)
COc1cc(NCc2ccc3nc(N)nc(N)c3c2C)cc(OC)c1OC,Potency,[1],24.1 µM (active)
COc1ccc(-c2ccc3cc(C(=O)O)ccc3c2)cc1C12CC3CC(CC(C3)C1)C2,outcome,[2],inactive
COC(=O)Nc1nc2ccc(C(=O)c3ccccc3)cc2[nH]1,outcome,[3],inactive
same,Potency,[4],126 µM (active)
same,Potency,[5],178 µM (active)
CN1CCN(c2c(F)cc3c(=O)c(C(=O)O)cn(CCF)c3c2F)CC1,Potency,[6],inactive
CCN1CCCC1CNC(=O)c1cc(S(N)(=O)=O)ccc1OC (stereo not given),Potency,[7],56.2 µM (active)
same,Potency,[8],inactive
same,Potency,[6],inactive
same,"activity, negative = inhibition",[9],2.22% (inactive)
same,outcome,[10],inactive
NC(=O)c1cccc(N)c1,Potency,[7],inactive
same,Potency,[6],inactive
same,outcome,[10],inactive
CCn1cc(C(=O)O)c(=O)c2cc(F)c(N3CCNCC3)cc21,Potency,[11],17.1 µM (active)
same,Potency,[1],27.1 µM (active)
same,Potency,[12],inactive
same,Potency,[13],inactive
same,Potency,[14],inactive
Cc1c(-c2ccc(O)cc2)n(Cc2ccc(OCCN3CCCCCC3)cc2)c2ccc(O)cc12,Potency,[6],inactive
O=C(O)c1cccnc1,Potency,[6],inactive
CCCCS(=N)(=O)CCC(N)C(=O)O (stereo not given),Potency,[7],inactive
same,Potency,[8],inactive
same,Potency,[6],inactive
same,"activity, negative = inhibition",[9],-3.95% (inactive)
same,outcome,[10],inactive
COc1ccccc1OCC(O)COC(N)=O (stereo not given),Potency,[6],inactive
NC(=O)c1cccnc1,Potency,[15],inactive
same,Potency,[6],inactive
same,Potency,[16],inactive
O=S(=O)(c1cccc2cnccc12)N1CCCNCC1,Potency,[6],inactive
COc1c(N2CCNC(C)C2)c(F)cc2c(=O)c(C(=O)O)cn(C3CC3)c12 (stereo not given),Potency,[11],24.1 µM (active) and 27.1 µM (active)
same,Potency,[1],27.1 µM (active) and 30.4 µM (active)
same,Potency,[6],16.1 µM (active) and 24.1 µM (active)
same,Potency,[17],inactive
same,Potency,[12],inactive
same,Potency,[13],inactive
same,Potency,[14],inactive
same,Potency,[16],inactive
